Source: PubChem (Broad Institute)
The list is not random: actives were taken first. Their share in the collection is about 1.5%.
CFTR F508del cor – correctors of CFTR F508del function in bronchial epithelial cells; 350,000 compounds, 0.36% hits; activity (quench increase), % at 7.58 µM; CFBE cells, YFP halide quenching; stimulated with forskolin plus potentiator P3; % fluorescence drop versus neutral controls;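 active = mean added fluorescence quench of at least 8% versus neutral control, with both replicates also reaching 8%; inconclusive = only one of the mean or replicate conditions met; inactive = mean below 8% and not both replicates reaching 8%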;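 also: cells transiently co-express mutant CFTR-F508del with the halide-sensitive YFP; corrector assay measuring rescue of mutant channel to the surface after 24 h compound exposure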
RAD54 inh – blocks human RAD54 Holliday junction branch migration. Q92698. FAM/BHQ fluorescence. inhibition, % at 10.4 µM. 360,000 compounds, 0.14% hits. AID 602329;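 active = mean normalized replicate activity at least 40 and at least half of replicates scoring 40 or more; inconclusive = only one of the two criteria met; inactive = mean below 40 and under half of replicates reaching 40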;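 also: 0% = median of neutral control wells and 100% = median of positive control wells; inhibitors cause a drop in the FAM fluorescence signal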
PvdQ acylase – P. aeruginosa PvdQ acylase inhibition | purified PvdQ acylase, fluorescence plate reader | inhibition, % at 10 µM | 340,000 compounds, 0.063% hits | AID 488965; in the data active = inhibition above about 30%, passing the limit was not always enough; inconclusive = no clear call, values can overlap the other calls;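 also: 0% = vehicle neutral wells and 100% = reference inhibitor wells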
N-glyco inh – N-linked glycosylation inhibition. D54 ERlucT glycosylation luciferase reporter, 24 h; percent of 100 nM tunicamycin response. reporter increase, % at 12.5 µM. 360,000 compounds, 0.23% hits;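 active = mean luciferase reporter signal, scaled so untreated is 0 and the glycosylation-blocking control 100, at or above a set limit in every replicate; inconclusive = mean reaches the limit but not every replicate does; inactive = mean below the limit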;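 also: luciferase carries N-glycosylation sites so blocking glycosylation raises the light; 0% = median of neutral control wells and 100% = median of 100 nM tunicamycin wells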
RAD52 inh – blocks human RAD52 DNA annealing. recombinant RAD52 DNA annealing, FRET fluorescence. inhibition, % at 18.7 µM. 360,000 compounds, 0.46% hits;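 active = every replicate showing at least 50% inhibition; inconclusive = mean inhibition at least 50% but not in every replicate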
dFosB act-1 – activators of mouse delta FosB homodimer | activation, % at 25 µM | purified delta FosB, TAMRA-CDK5 oligo fluorescence polarization; percent of positive-control signal above neutral wells | 340,000 compounds, 0.99% hits;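 active = mean activation above about 17%, with every replicate also reaching it, limit read from the data, passing the limit was not always enough; inconclusive = only one of the two conditions met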
Target sequence (P13346 whole entry, looked up): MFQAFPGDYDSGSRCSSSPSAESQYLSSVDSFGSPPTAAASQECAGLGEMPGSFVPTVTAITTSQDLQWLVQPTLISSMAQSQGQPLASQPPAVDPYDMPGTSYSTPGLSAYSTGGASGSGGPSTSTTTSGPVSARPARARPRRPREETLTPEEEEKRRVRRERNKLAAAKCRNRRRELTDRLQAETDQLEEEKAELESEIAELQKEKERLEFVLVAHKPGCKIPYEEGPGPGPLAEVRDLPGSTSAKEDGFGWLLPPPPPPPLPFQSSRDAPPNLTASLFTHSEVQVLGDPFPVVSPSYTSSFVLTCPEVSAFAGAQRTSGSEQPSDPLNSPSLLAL
dFosB act-2 – delta FosB (mouse) homodimer activation. activation, % at 24.9 µM. AID 588690. 2,400 tested, under 10 active. shares compounds with dFosB act-1. purified delta FosB, TAMRA-CDK5 oligo fluorescence polarization; normalised: neutral wells 0, positive control 100;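 active = highest replicate activation at or above 34% and every replicate reaching that threshold; inconclusive = meets only one of the two criteria; inactive = meets neither criterion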;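 also: higher polarization means more probe DNA bound by delta FosB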
* = called active by the depositor; ? = inconclusive; . = no result shown.

SMILES	CFTR F508del cor	RAD54 inh	PvdQ acylase	N-glyco inh	RAD52 inh	dFosB act-1	dFosB act-2
O=C(NCC1CCCCC1)c1cc(S(=O)(=O)N2CCCCC2)ccc1Cl	-4	-8	-4	-1	-15	10	.
O=C(N/N=C/c1ccc(OC(=O)c2cccc(F)c2)cc1)c1cccnc1	2	9	-8	1	-13	94*	-1
Cc1ccc(C)c(NC(=O)CSc2nnc(-c3n[nH]c4ccccc34)o2)c1	.	-2	2	3	.	34*	-1
O=C(Nc1ccc(C(=O)c2ccccc2)cc1)c1ccccc1	-2	-1	-10	-4	-5	-6	.
COCC(=O)N1CC2(C1)[C@H](c1ccc(-c3ccccc3)cc1)[C@@H](CO)N2C(=O)COC	-4	.	.	.	-14	.	.
Cc1c(-c2nc(N)nc(Nc3ccccc3)n2)oc2ccccc12	.	.	8	16	.	52*	-1
CC(C)C[C@@H](CN1CCCC1CN1C(=S)NC[C@@H]1Cc1ccc(O)cc1)N1C[C@H](Cc2ccccc2)N(CC2CCCCCC2)C1=S (stereo partly specified)	4	4	-21	-9	-2	45*	5
Cc1cccc(NC(=O)NNC(=O)COc2ccc(Cl)cc2)c1	.	.	-13	3	.	35*	2
CN(C)CCCN(C(=O)c1ccc(S(=O)(=O)N(C)Cc2ccccc2)cc1)c1nc2cc3c(cc2s1)OCO3	1	3	-13	.	-5	?	.
COc1cc(/C=C(/Sc2nnc(-c3ccc(F)cc3)o2)C(=O)O)ccc1OC(F)F	-2	-10	-7	-1	-19	2	.
CCc1ccc2nc(N(CCN(C)C)C(=O)/C=C/c3cccs3)sc2c1	.	11	-2	1	.	3	.
CC1(C)Cc2c(sc(NC(=O)COc3ccc(Cl)cc3)c2C(N)=O)C(C)(C)N1	-2	1	-17	-2	-4	80*	2
O=C1CSCN1c1ccccc1	-2	.	.	.	8	.	.
Cc1cc2c(c(=O)n1CCc1ccccc1)C(c1ccco1)C(C#N)=C(N)O2 (stereo unspecified)	.	1	-4	-4	.	7	.
Cc1cnc(NC(=O)c2ccc(-c3ccc([N+](=O)[O-])cc3)o2)s1	-2	-3	-11	2	-5	60*	2
COc1ccccc1CNc1nc(NCc2ccccc2OC)c2sccc2n1	-4	0	.	-4	-10	.	.
C[C@H]1CN([C@@H](C)CO)S(=O)(=O)c2ccc(C3=CCCCC3)cc2O[C@H]1CN(C)C(=O)C1CCC1	1	-2	.	.	21	.	.
Cc1ccc(COc2cccc(/C=N/NC(=O)c3nnn(-c4nonc4N)c3C)c2)cc1	-1	-2	2	?	-3	53*	0
COc1ccccc1C#Cc1cnc2c(c1)C(=O)N([C@@H](C)CO)C[C@@H](C)[C@@H](CN(C)C(C)=O)O2	0	0	.	.	1	.	.
COc1ccc(OCC(=O)Nc2ccc3c(c2)C(=O)NC3=O)cc1	-2	1	0	0	9	0	.
C[C@@H]1CN([C@@H](C)CO)C(=O)c2cc(NC(=O)C3CCCCC3)ccc2O[C@@H](C)CCCCO[C@H]1CN(C)Cc1ccc(C(F)(F)F)cc1	5	5	.	.	.	.	.
C=CCn1c(C)cc(-c2csc(NC(=O)C3CCN(c4ncnc5sc(C)c(C)c45)CC3)n2)c1C	0	-9	4	0	-4	30*	0
C[C@H]1CN([C@@H](C)CO)C(=O)Cc2cc(N(C)C)ccc2O[C@H]1CN(C)Cc1ccccc1	-1	8	.	.	5	.	.
C[C@H]1CN([C@@H](C)CO)C(=O)c2cc(-c3ccc(C(=O)N(C)C)cc3)cnc2O[C@H]1CN(C)C(=O)c1ccncc1	0	2	.	.	11	.	.
C[C@H]1CN([C@@H](C)CO)S(=O)(=O)c2ccc(C3=CCCCC3)cc2O[C@H]1CN(C)C(=O)c1ccncc1	1	4	.	.	14	.	.
SMILES	CFTR F508del cor	RAD54 inh	PvdQ acylase	N-glyco inh	RAD52 inh	dFosB act-1	dFosB act-2
CCc1ccc(NC(=O)C2CCCN(S(=O)(=O)c3ccc4[nH]c(=O)ccc4c3)C2)cc1 (stereo unspecified)	0	2	-4	-7	-5	29*	-1
Cc1ccc(CNC(=O)COC(=O)c2cc(=O)[nH]c3ccccc23)cc1	-10	11	-3	2	-5	55*	-1
CC(C)c1c(O)c2c(n(-c3ccccc3)c1=O)CCCC2	.	.	-11	0	.	1	.
O=C(Cn1nc(-c2ccccc2)ccc1=O)Nc1ccc(N2CCN(C(=O)c3ccccc3)CC2)cc1	.	.	3	-3	.	3	.
O=C(Cn1cnc2c(nnn2-c2cccc(F)c2)c1=O)Nc1ccc2c(c1)OCCO2	1	3	3	-1	-3	?	.
CCN(CC)CCN(C(=O)c1ccc2c(c1)OCCO2)c1nc2cc3c(cc2s1)OCO3	1	10	-9	-4	0	3	.
CCn1c2ccccc2c2cc(NC(=O)C(C)OC(=O)c3ccc(NC(=O)CC#N)cc3)ccc21 (stereo unspecified)	-8	-9	-10	4	-15	18*	7
O=C(N/N=C/c1ccc(OC(=O)c2cccs2)cc1)c1cccc(F)c1	0	5	-12	2	6	61*	0
Cc1ccc(C)c(NC(=O)CN2C(=O)NC(CCc3ccccc3)C2=O)c1 (stereo unspecified)	-2	5	-15	0	-11	34*	1
COC(=O)CN1C(=O)S/C(=C/c2ccc(N3CCCCC3)o2)C1=O	.	-42	-18	2	.	2	.
CCC(=O)N[C@H]1C=C[C@@H](CC(=O)NCC2CC2)O[C@@H]1CO	2	.	.	.	-3	.	.
CCCN1C(=O)/C(=C/c2ccc(C)s2)SC1=Nc1ccc(OC)cc1	.	-16	-19	0	.	-7	.
Cc1ccc(-n2nnnc2SCC(=O)Nc2ncc(Cc3ccccc3Cl)s2)cc1	.	0	-24	1	.	104*	6
CC=Cc1ccc2n(c1=O)C[C@H]1[C@H](CO)[C@@H](C(=O)N[C@@H](C)c3ccccc3)[C@@H]2N1Cc1cccnc1 (mixture of isomers)	2	5	.	.	-5	.	.
CCOc1ccc(CCN2C(=S)N([C@@H](Cc3ccc(O)cc3)CN3CCC[C@@H]3CN3C(=S)NC[C@@H]3Cc3ccccc3)C[C@@H]2Cc2ccc(O)cc2)cc1	1	2	.	-5	-9	.	.
COc1ccc(-c2ccc3c(c2)O[C@@H](CN(C)Cc2cccnc2)[C@@H](C)CN([C@H](C)CO)S3(=O)=O)cc1	-2	-2	.	.	17	.	.
Cc1ccc2nc(SCC(=O)Nc3ccc(C(N)=O)cc3)[nH]c2c1	-1	.	-4	3	-29	-2	.
Clc1cccc(-c2ccnc3nc(-n4cccc4)nn23)c1	.	.	-12	4	.	37*	-2
COc1ccc(NC(=O)NNC(=O)COc2ccc(Cl)cc2C)cc1OC	-1	-12	-10	4	-10	45*	4
